CtBP-E1A inh: qHTS Assay for Inhibitors of the CtBP/E1A Interaction. 0.49% of 340,000 active. AID 651724, 2012. AlphaScreen GST-E1A/His-CtBP binding, 1536-well; active compounds read low. activity change, % (no concentration beside the values); in the data active = activity change below about -65%; inconclusive = mostly about -30% to -63%
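GST-E1A and His-tagged CtBP (125 nM each as 5X stock) were preincubated with pin-transferred compound for 2 h at 37 °C in the dark, then glutathione donor and nickel acceptor beads were added for 1 h before AlphaScreen reading.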
TDP1 inh: qHTS Assay for Inhibitors of Tyrosyl-DNA Phosphodiesterase (TDP1). AID 485290, 2010. recombinant TDP1, AlphaScreen DNA substrate cleavage. Tyrosyl-DNA phosphodiesterase 1 (Homo sapiens), Q9NUW8. Potency, µM (series often up to 130 µM), actives largely listed as inhibitors. 0.28% of 350,000 active; note: nearly all actives have a fitted effect of over 40% in size
Target sequence (Q9NUW8 whole entry, looked up): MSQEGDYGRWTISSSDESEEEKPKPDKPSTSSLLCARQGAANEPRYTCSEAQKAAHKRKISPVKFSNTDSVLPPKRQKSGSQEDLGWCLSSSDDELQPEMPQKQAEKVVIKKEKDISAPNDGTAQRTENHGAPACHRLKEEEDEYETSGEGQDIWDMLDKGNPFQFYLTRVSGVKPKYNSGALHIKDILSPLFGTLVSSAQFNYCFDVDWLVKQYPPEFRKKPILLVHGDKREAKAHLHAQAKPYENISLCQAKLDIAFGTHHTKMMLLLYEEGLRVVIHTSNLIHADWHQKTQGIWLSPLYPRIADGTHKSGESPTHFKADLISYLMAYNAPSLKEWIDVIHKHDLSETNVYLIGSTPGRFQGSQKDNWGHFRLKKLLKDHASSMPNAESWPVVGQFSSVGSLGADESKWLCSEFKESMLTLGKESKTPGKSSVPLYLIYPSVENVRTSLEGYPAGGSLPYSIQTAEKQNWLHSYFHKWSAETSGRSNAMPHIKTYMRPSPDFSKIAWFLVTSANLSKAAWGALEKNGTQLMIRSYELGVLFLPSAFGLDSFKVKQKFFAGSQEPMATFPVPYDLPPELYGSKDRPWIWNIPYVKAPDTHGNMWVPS
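Steps: enzyme plus compound, 15 min RT; add biotin/phosphotyrosine-FITC oligonucleotide (15 nM final), react 5 min; add donor/acceptor beads (10 ug/ml final), 10 min; read AlphaScreen. Tdp1 at 1 nM final.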
IL-1B inflam inh: qHTS for Inhibitors of Inflammasome Signaling: IL-1-beta AlphaLISA Primary Screen; THP-1 LPS/ATP IL-1B secretion, AlphaLISA, 16 h; active compounds read low; activity change, % at 57.5 µM; 4.7% of 360,000 active; AID 743279, 2014; in the data active = activity change below about -50%; inconclusive = mostly about -30% to -49%
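THP-1 cells pretreated 1 hr with compounds (up to 57.5 uM final), then stimulated with LPS (250 ng/mL final) plus ATP (1.25 mM final); secreted IL-1B measured by AlphaLISA after 16 hr, decreased signal indicating inhibition.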
TDP1 cell noCPT: qHTS for Inhibitors of human tyrosyl-DNA phosphodiesterase 1 (TDP1): qHTS in cells in absence of CPT | DT40 Tdp1-/- hTDP1 cells, no CPT, ATP luminescence, 48 h | 15% of 420,000 active | Potency, µM (titrated, usually from 46.2 µM), most hits filed as inhibitors | AID 686978, 2013; note: nearly all actives have a fitted effect of over 55% in size
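No-CPT arm: Tdp1-/-;hTDP1 DT40 cells (400/well) plus compounds, incubated ≥48 hr at 37 °C. Readout CellTiter-Glo luminescence.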
DT40 TDP1 CPT: qHTS for Inhibitors of human tyrosyl-DNA phosphodiesterase 1 (TDP1): qHTS in cells in presence of CPT | chicken DT40 Tdp1-/-;hTDP1 cells + 20 nM CPT, ATP luminescence, 48 h | 12% of 420,000 active | Potency, µM (highest dose often 46.2 µM), most hits filed as inhibitors; note: nearly all actives have a fitted effect of over 55% in size
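Cell growth measured by CellTiter-Glo luminescence after a minimum 48 h, 37 C compound exposure with 20 nM CPT in Tdp1-knockout DT40 cells stably expressing hTDP1, seeded 400/well; qHTS titration format.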
Six1-Eya2 blk: qHTS Assay for Inhibitors of the Six1/Eya2 Interaction. activity change, % (test concentration not listed). 0.56% of 360,000 active. AlphaScreen GST-Six1/His-Eya2 binding, biochemical; active compounds read low; in the data active = activity change below about -65%; inconclusive = mostly about -30% to -63%
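AlphaScreen with GST-Six1 and His-Eya2 (5X mix: 250 nM and 500 nM), glutathione donor and nickel acceptor beads; buffer 50 mM Tris pH 8.0, 300 mM NaCl, 1 mM TCEP; 1 h at 37 C in the dark.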
Hits are given with their value. In the library only some 18% were active in any assay of this set; here they are far more common. Unless noted, calls come from the whole dose curve; as a rule, active = well fitted curve in the direction sought with a large enough effect; inconclusive = small, poorly fitted or top-dose-only effect, or another doubt; inactive = no such curve, though single readings can be large; an effect the other way counts as inactive or inconclusive.

What do the screens show for `CN(C)c1ccc(NC(=O)CSc2nc3ccccc3c(=O)n2C2CCCCC2)cc1`?
CtBP-E1A inh: inconclusive; TDP1 inh: inactive; IL-1B inflam inh: -51; TDP1 cell noCPT: 18µM; DT40 TDP1 CPT: inconclusive; Six1-Eya2 blk: inconclusive

Results for COc1ccc(S(=O)(=O)N2CCCCC2)cc1NC(=O)c1c(F)cccc1Cl ?
CtBP-E1A inh: inactive; TDP1 inh: inactive; IL-1B inflam inh: inactive; TDP1 cell noCPT: 16.4µM; DT40 TDP1 CPT: inconclusive; Six1-Eya2 blk: inactive

Results for O=C(c1cccnc1)N1CCN(c2c(Cl)cccc2[N+](=O)[O-])CC1 ?
CtBP-E1A inh: inactive; TDP1 inh: inactive; IL-1B inflam inh: inactive; TDP1 cell noCPT: 8.2µM; DT40 TDP1 CPT: inactive; Six1-Eya2 blk: inactive

What do the screens show for `CCN(CC)c1ccc(S(=O)(=O)N2CCOCC2)cc1NC(=O)COC(=O)/C=C/c1ccccc1`?
IL-1B inflam inh: inactive; TDP1 cell noCPT: inconclusive; DT40 TDP1 CPT: 18.4µM; Six1-Eya2 blk: inactive

What do the screens show for `COc1cc(C(=O)Nc2cccc(S(=O)(=O)N3CCCC3)c2)c([N+](=O)[O-])cc1OC`?
CtBP-E1A inh: inactive; TDP1 inh: inactive; IL-1B inflam inh: inactive; TDP1 cell noCPT: inconclusive; DT40 TDP1 CPT: inactive; Six1-Eya2 blk: inactive

How did O=C(CCn1c(=O)[nH]c2ccccc2c1=O)N1CCN(c2cccc(C(F)(F)F)c2)CC1 do in these assays?
CtBP-E1A inh: inactive; TDP1 inh: inactive; IL-1B inflam inh: inconclusive; TDP1 cell noCPT: 18µM; DT40 TDP1 CPT: 16µM; Six1-Eya2 blk: inactive

What do the screens show for `O=C(COc1ccc(S(=O)(=O)N2CCCCC2)cc1Cl)N1CCCC1`?
CtBP-E1A inh: inactive; TDP1 inh: inactive; IL-1B inflam inh: inactive; TDP1 cell noCPT: inactive; DT40 TDP1 CPT: inconclusive; Six1-Eya2 blk: inactive

How did CC(C)Oc1cccc(C(=O)Nc2ccc(N3CCN(C)CC3)cc2)c1 do in these assays?
IL-1B inflam inh: inactive; TDP1 cell noCPT: inconclusive; DT40 TDP1 CPT: inactive; Six1-Eya2 blk: inactive

Results for COc1ccc(CCNC(=O)c2c[nH]c3ccccc3c2=O)cc1OC ?
CtBP-E1A inh: inactive; TDP1 inh: inactive; IL-1B inflam inh: inactive; TDP1 cell noCPT: inconclusive; DT40 TDP1 CPT: inconclusive; Six1-Eya2 blk: inactive

How did NC[C@@H]1O[C@H](C23CC4CC(CC(C4)C2)C3)Cc2c1ccc(O)c2O do in these assays?
CtBP-E1A inh: inconclusive; TDP1 inh: inactive; IL-1B inflam inh: inactive; TDP1 cell noCPT: 23µM; DT40 TDP1 CPT: 23µM; Six1-Eya2 blk: inactive

How did CCOc1ccc(CCNC(=O)c2ccc3c(c2)c(C)c(C)n3Cc2ccccc2)cc1OCC do in these assays?
TDP1 inh: inactive; TDP1 cell noCPT: 13µM; DT40 TDP1 CPT: 16µM

Results for COc1ccc(-c2cc(CNC(=O)CN3CCN(C)CC3)on2)cc1 ?
CtBP-E1A inh: inactive; TDP1 inh: inactive; IL-1B inflam inh: inactive; TDP1 cell noCPT: inactive; DT40 TDP1 CPT: inactive; Six1-Eya2 blk: inactive

Screening results (PubChem)
